Consider six molecules from PubChem BioAssay (NCATS).

Experiment [1] deals with Lysosomal acid glucosylceramidase (Homo sapiens) (UniProt P04062). Briefly: Glucocerebrosidase-p2 (AID 348; in the data active means potency below about 10 µM; further: potency means the concentration at half of the fitted maximal effect). Particulars: purified GBA, blue fluorogenic substrate, 40 min. The method, boiled down: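 Normal human glucocerebrosidase (0.2 nM) with blue fluorogenic substrate (80 uM final) in citrate/phosphate pH 5.9 with 10mM sodium taurocholate, 0.01% tween-20; 40 min RT, NaOH/glycine stop; fluorescence Ex 365/Em 440; AC50 from a titration from 0.6 nM upwards.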

Experiment [2] in a line: AP1 Signaling Pathway (AID 357).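 Further: ME-180 reporter cells stimulated with EGF at its EC50 level; on the % scale 0 is the no-effect control and ±100 the full control effect.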 Particulars: ME-180 AP-1-bla reporter, EGF-induced, beta-lactamase ratio, 5 h; at 7.69 µM (top of the series) unless noted. The method, boiled down: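 A ratiometric CCF4 readout (405 nm excitation; 460 and 530 nm emission) quantified AP-1-driven beta-lactamase in ME-180 cells after 5 h with compound and EC50 EGF; AC50 values were derived for activators and inhibitors.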

For experiment [3], the target named is Cytochrome P450 1A2 (Homo sapiens) (UniProt P05177). Briefly: p450-cyp1a2 (AID 410; calls by dose curve; further: potency means the concentration at half of the fitted maximal effect;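 on activity change, negative = inhibition: -100% = full effect of reference inhibitor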). Conditions: recombinant CYP1A2, luciferin-ME demethylation, luminescence; series mostly up to 11.4 µM. In outline:
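20nM CYP1A2, 100uM Luciferin-ME (=Km), 100mM KPO4; cpd 10 min RT; +NADPH regen, 60 min RT; stop/detect 20 min; luminescence. Normalized to furafylline 57 uM = full inhibition.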

Experiment [4] is described as follows: NFAT Signaling Pathway (AID 444).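 Further: carbachol stimulus at about its EC50 of 1 µM final; on the % scale 0 is the no-effect control and ±100 the full control effect.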 Conditions: Jurkat NFAT-bla M1, carbachol, beta-lactamase ratio, 5 h; at 7.69 µM (top of the series) unless noted. The method, boiled down:
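Jurkat cells carrying an NFAT-driven β-lactamase reporter and co-transfected muscarinic M1 receptor were treated with compound plus carbachol (1 uM final, an EC50 level) for 5 h at 37 °C. CCF4 loading followed for 1 h at RT; 460/530 nm ratio gave %activity.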

A short description of experiment [5]: Stat Signaling Pathway (AID 446).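 Further: ME-180 cervical cancer cells given 40 pM IL-6 alongside compound; SIE-controlled beta-lactamase reporter measured as 460/530 nm FRET emission ratio; on the % scale 0 is the no-effect control and ±100 the full control effect.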 Conditions: ME-180 (cervical carcinoma) SIE beta-lactamase reporter, IL-6 stimulated, 5 h; at 7.69 µM (top of the series) unless noted. In outline:
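FRET read-out (405 nm excitation, 460/530 nm emission) of a beta-lactamase reporter under a STAT-inducible element in ME-180 cervical carcinoma cells. Cells with compound receive 40 pM IL-6 for 5 h. Values are normalised to AC90 stimulation and AC90 JAK-inhibitor controls.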

Experiment [6] deals with Glucocorticoid receptor (Homo sapiens) (UniProt P04150). Description: GR-GFP Redistribution (AID 450;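 active means compounds whose dose series gives a full or clear partial fitted curve of increased nuclear translocation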; further: potency means the concentration at half of the fitted maximal effect). Particulars: U2OS GR-GFP nuclear translocation, laser cytometry, 2 h.
Experiment [7] has the same target. Description: GR-EFC Redistribution (AID 451; calls by dose curve; further: potency means the concentration at half of the fitted maximal effect). Conditions: CHO-K1 GR-EFC translocation, beta-gal luminescence, 2 h. The method, boiled down:
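CHO-K1 cells stably expressing nuclear-localized β-gal enzyme acceptor and GR fused C-terminally to the enzyme donor fragment; ligand-driven nuclear translocation restores β-gal by complementation. Compounds titrated up to 46 uM final, 2 h at 37 °C; luminescence read.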

For experiment [8], the target named is Mitogen-activated protein kinase 10 (Mus musculus) (UniProt Q61831). Briefly: JNK3 AlphaScreen Assay (AID 530).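 Further: kinase came from lysate of stimulated human HepG2 cells; signal reports phosphorylation of biotinylated GST-cJun 1-79 at Ser73 with 10 µM ATP; on the % scale 0 is the no-effect control and ±100 the full control effect.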 Conditions: JNK3 lysate, c-Jun phosphorylation; series mostly up to 11.4 µM. The method, boiled down:
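Biotinylated GST-cJun(1-79) served as substrate for JNK3 in HepG2 lysates stimulated with IL-1beta and TNF-alpha. ATP was 10 uM final, pH 7.6. Ser73 phosphorylation was quantified by AlphaScreen (680 nm excitation).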
For orientation: Alpha assays give light when donor and acceptor beads are brought close together.

The target of experiment [9] is 3',5'-cyclic-AMP phosphodiesterase 4B (Homo sapiens) (UniProt Q07343). Briefly: qHTS Assay for Inhibitors of PDE-IV (AID 607; active means well fitted activation curve with a large enough effect in the main read-out, with a control signal flat, not every such curve was filed as active; further: % of control where 0% means no effect). Particulars: HEK293 ACTOne CNG channel cells, membrane potential fluorescence; series mostly up to 22.9 µM. The method, boiled down:
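Cell-based read-out of cAMP via a modified cyclic nucleotide-gated channel and membrane potential dye (535/590 nm) in HEK293 cells expressing PDE4 endogenously. Compounds tested up to 22.9 uM final; 100 uM RO 20-1724 reference.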
In general terms: qHTS replaces the single test concentration by a dilution series.

Experiment [10] concerns the target Cytochrome P450 2C9 (Homo sapiens) (UniProt P11712). Briefly: qHTS Assay for Inhibitors and Substrates of Cytochrome P450 2C9 (AID 883; active means well fitted curve in the direction sought with a large enough effect; an effect the other way counts as inactive or inconclusive; further: nearly all actives have a fitted effect of over 60% in size; further: potency means the concentration at half of the fitted maximal effect). Conditions: recombinant CYP2C9, luciferin-H luminescence, 60 min; series mostly up to 11.4 µM. In outline: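 Human CYP2C9 (10nM) hydroxylated Luciferin-H (100uM, at its KM) to luciferin in 25mM KPO4. Compound was preincubated 10 min at 37C, then NADPH regeneration started a 60 min reaction at 37C. Luminescence was read after detection reagent, normalized to 57uM sulphaphenazole.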

The target of experiment [11] is Cytochrome P450 2D6 (Homo sapiens) (UniProt P10635). Description: qHTS Assay for Inhibitors and Substrates of Cytochrome P450 2D6 (AID 891; active means well fitted curve in the direction sought with a large enough effect; an effect the other way counts as inactive or inconclusive;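 further: luciferin methyl ether substrate demethylated by CYP2D6 with NADPH regeneration; on the % scale 0 is the no-effect control and ±100 the full control effect; nearly all actives have a fitted effect of over 60% in size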). Conditions: recombinant CYP2D6, luciferin-ME EGE luminescence; series mostly up to 11.4 µM. In outline:
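Luminescent read-out of luciferin formed by 5 nM human CYP2D6 demethylating 30 uM Luciferin-ME EGE (Km level) over 60 min at room temperature after NADPH regeneration addition. Data normalized to full inhibition by 1.43 uM quinidine.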

Experiment [12] addresses Cytochrome P450 2C19 (Homo sapiens) (UniProt P33261). Briefly: qHTS Assay for Inhibitors and Substrates of Cytochrome P450 2C19 (AID 899; active means well fitted curve in the direction sought with a large enough effect; an effect the other way counts as inactive or inconclusive; further: nearly all actives have a fitted effect of over 60% in size; further: potency means the concentration at half of the fitted maximal effect). Particulars: recombinant CYP2C19, luciferin-H EGE luminescence; series mostly up to 11.4 µM. The method, boiled down: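 Human CYP2C19 (5nM) with Luciferin-H EGE at 10uM (its KM) in 50mM KPO4 was preincubated with compound for 10 min at 37C. NADPH regeneration started a 60 min 37C reaction. Luciferin was read by luminescence, normalized to 57uM ketoconazole.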

Experiment [13] concerns the target Cytochrome P450 3A4 (Homo sapiens) (UniProt P08684). Briefly: qHTS Assay for Inhibitors and Substrates of Cytochrome P450 3A4 (AID 884; active means well fitted curve in the direction sought with a large enough effect; an effect the other way counts as inactive or inconclusive; further: potency means the concentration at half of the fitted maximal effect; nearly all actives have a fitted effect of over 50% in size). Particulars: recombinant CYP3A4, Luciferin-PPXE luminescence; series mostly up to 57.1 µM. In outline: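 Luminescent readout of luciferin produced by CYP3A4 (20 nM) dealkylation of Luciferin-PPXE, 25 uM (its KM). NADPH-driven reaction ran 60 min at RT after 10 min compound preincubation; data scaled to 57 uM ketoconazole as 100% inhibition.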

For experiment [14] the target is unchanged. Description: qHTS Assay for Activators of Cytochrome P450 3A4 (AID 885; active means well fitted curve in the direction sought with a large enough effect; an effect the other way counts as inactive or inconclusive; further: nearly all actives have a fitted effect of over 65% in size). Particulars: recombinant CYP3A4, Luciferin-PPXE luminescence, 60 min; series mostly up to 11.4 µM. In outline:
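Luminescent readout of luciferin formed from 25 uM Luciferin-PPXE (KM level) by 20 nM CYP3A4 in 200 mM KPO4, with 60 min NADPH-driven reaction at room temperature after 10 min compound exposure. Ketoconazole (57 uM) defined 100% inhibition.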

A number with no mark means an inactive call. Inconclusive results are not listed. The source made the active and inactive calls. Unless noted, the call rests on the fitted dose curve; in most records, active means well fitted curve in either direction with a large enough effect (not every such curve was filed as active); inconclusive means small, poorly fitted or top-dose-only effect, or another doubt; inactive means flat fitted curve, though single readings scatter.

Chain of Cytochrome P450 1A2 (Homo sapiens) (P05177 whole entry, looked up): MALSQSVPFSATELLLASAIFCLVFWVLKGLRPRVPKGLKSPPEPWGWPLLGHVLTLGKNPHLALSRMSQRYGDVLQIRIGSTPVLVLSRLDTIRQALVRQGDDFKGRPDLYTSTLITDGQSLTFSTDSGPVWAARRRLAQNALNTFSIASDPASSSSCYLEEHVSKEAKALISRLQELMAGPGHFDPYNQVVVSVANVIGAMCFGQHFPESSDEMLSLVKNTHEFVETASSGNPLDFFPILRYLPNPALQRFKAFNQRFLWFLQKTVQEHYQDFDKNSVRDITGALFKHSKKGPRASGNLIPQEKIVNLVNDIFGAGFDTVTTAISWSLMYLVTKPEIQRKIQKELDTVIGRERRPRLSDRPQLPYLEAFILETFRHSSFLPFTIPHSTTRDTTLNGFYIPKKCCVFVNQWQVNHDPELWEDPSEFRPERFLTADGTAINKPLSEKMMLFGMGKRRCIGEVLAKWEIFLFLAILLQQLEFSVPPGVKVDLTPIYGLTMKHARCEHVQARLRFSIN
Chain of Glucocorticoid receptor (Homo sapiens) (P04150 whole entry, looked up): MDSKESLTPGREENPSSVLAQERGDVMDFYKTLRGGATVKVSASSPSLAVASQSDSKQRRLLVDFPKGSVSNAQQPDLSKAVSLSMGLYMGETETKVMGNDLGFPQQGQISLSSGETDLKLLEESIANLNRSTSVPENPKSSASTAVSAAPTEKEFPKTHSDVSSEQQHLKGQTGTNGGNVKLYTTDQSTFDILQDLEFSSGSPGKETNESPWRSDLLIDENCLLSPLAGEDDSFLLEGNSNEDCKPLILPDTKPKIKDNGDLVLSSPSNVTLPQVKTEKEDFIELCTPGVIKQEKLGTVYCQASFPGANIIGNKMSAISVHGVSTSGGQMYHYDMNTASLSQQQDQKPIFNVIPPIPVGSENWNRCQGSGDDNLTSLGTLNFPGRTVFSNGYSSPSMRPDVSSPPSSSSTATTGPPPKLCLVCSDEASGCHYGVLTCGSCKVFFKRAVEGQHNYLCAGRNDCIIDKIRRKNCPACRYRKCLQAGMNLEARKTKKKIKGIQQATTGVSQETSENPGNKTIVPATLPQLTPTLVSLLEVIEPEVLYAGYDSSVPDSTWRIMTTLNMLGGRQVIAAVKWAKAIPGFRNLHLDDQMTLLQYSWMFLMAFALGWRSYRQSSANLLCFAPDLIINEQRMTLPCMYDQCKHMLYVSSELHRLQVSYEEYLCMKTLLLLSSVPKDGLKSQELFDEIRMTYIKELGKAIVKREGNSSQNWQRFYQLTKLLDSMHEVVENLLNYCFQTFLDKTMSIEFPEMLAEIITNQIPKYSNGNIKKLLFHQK
Chain of 3',5'-cyclic-AMP phosphodiesterase 4B (Homo sapiens) (Q07343 whole entry, looked up): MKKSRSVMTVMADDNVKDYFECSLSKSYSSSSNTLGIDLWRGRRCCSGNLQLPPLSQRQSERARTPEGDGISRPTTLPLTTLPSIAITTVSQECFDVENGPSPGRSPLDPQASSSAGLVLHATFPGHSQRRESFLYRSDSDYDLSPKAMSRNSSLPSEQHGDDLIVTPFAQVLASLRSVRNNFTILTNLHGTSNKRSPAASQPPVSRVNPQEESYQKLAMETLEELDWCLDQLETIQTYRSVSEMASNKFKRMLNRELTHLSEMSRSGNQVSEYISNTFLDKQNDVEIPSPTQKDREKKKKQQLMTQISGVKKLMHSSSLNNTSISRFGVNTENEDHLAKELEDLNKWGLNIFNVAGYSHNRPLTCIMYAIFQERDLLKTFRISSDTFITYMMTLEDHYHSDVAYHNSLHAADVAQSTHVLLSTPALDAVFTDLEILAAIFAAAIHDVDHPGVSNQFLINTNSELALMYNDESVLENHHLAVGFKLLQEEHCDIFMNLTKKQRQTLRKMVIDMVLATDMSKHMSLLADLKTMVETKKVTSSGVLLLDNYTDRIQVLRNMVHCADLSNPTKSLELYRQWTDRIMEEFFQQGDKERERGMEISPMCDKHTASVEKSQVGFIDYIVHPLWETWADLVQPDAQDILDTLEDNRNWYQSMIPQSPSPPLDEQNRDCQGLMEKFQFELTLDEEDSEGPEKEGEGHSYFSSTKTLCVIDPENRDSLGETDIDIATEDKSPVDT
Chain of Lysosomal acid glucosylceramidase (Homo sapiens) (P04062 whole entry, looked up): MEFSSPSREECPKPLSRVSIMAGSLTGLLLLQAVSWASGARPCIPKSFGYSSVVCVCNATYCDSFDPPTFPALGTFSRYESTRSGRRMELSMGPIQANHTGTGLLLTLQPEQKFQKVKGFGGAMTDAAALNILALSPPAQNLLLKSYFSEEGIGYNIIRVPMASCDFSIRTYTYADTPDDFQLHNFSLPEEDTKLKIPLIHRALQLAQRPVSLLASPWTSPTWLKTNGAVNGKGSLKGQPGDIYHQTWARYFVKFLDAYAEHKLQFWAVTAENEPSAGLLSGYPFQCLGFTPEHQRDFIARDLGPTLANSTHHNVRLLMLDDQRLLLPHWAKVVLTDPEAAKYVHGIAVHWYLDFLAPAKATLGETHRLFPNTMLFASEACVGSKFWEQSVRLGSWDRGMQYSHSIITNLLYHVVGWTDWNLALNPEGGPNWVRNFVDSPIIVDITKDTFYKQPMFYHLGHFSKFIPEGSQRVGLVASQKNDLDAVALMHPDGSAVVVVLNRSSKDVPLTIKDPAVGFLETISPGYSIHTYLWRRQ
Chain of Cytochrome P450 2D6 (Homo sapiens) (P10635 whole entry, looked up): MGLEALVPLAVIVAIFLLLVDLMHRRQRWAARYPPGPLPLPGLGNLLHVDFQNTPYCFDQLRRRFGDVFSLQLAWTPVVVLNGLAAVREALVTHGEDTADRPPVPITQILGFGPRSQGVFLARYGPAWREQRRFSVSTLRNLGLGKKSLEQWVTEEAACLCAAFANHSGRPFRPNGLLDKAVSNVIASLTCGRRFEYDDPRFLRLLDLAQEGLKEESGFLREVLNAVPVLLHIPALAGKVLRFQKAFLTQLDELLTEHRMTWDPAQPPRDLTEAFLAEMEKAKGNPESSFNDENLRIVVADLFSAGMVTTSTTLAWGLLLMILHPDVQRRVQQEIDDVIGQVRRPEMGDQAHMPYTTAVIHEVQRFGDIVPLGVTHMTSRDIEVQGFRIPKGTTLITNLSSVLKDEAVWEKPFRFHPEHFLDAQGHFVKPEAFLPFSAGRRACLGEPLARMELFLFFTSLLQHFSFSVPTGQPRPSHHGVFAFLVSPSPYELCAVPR
Chain of Cytochrome P450 2C9 (Homo sapiens) (P11712 whole entry, looked up): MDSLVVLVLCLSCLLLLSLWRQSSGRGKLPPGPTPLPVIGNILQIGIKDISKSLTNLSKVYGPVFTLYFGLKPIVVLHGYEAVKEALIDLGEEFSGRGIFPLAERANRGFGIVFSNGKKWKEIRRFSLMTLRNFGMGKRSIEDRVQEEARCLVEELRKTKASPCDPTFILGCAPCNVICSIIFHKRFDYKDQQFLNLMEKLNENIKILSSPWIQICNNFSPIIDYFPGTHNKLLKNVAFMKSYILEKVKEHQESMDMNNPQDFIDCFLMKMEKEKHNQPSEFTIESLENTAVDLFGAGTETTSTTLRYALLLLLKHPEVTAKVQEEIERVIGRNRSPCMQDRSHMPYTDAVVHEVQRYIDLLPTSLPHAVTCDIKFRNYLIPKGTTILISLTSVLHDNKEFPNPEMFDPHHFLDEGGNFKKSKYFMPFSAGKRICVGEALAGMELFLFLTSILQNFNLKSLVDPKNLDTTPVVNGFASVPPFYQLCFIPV
Chain of Cytochrome P450 2C19 (Homo sapiens) (P33261 whole entry, looked up): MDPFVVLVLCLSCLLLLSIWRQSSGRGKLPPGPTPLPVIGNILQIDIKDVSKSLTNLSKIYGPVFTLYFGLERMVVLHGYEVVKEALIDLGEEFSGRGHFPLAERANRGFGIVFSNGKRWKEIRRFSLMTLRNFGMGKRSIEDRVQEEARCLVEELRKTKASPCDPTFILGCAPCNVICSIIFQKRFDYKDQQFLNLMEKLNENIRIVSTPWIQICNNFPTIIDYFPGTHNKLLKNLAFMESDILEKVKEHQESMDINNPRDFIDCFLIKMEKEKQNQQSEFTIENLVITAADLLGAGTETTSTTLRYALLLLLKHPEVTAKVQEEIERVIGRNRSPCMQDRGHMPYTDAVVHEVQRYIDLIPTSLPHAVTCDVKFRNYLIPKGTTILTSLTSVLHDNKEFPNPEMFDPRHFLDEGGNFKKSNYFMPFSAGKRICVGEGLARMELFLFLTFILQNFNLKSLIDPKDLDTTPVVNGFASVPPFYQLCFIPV
Chain of Cytochrome P450 3A4 (Homo sapiens) (P08684 whole entry, looked up): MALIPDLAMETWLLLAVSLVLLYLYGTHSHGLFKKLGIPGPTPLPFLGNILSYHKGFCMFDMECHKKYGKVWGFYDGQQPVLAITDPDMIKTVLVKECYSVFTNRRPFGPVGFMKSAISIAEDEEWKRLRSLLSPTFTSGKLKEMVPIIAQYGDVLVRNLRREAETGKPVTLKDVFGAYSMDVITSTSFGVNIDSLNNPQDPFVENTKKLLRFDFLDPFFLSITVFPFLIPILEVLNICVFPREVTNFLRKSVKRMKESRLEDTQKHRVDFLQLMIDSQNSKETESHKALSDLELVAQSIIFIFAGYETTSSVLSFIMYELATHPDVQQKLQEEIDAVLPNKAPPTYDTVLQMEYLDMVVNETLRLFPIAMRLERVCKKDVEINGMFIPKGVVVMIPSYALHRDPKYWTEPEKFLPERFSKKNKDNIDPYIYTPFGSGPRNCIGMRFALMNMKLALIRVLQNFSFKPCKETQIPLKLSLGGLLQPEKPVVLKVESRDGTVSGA

On to `O=C1CNCCCN2CCN(CCCNCC(=O)Nc3ccc(cc3)S(=O)(=O)c3ccc(cc3)NC(=O)CNCCCN3CCN(CCCNCC(=O)Nc4ccc(cc4)S(=O)(=O)c4ccc(cc4)N1)CC3)CC2`, for which the values for the Potency in experiment [1], in experiment [6] and in [7] were > 11.4 µM, > 46 µM and > 9.22 µM, respectively. Moreover, the activity change, negative = inhibition in experiment [2] was -2.18%; in [4] it was 13.1%. In addition, the Potency result in experiment [3], in experiment [8], in experiment [9], in experiment [10], in experiment [11] and in [12] was “inactive” throughout. In experiment [5], the activity, negative = inhibition is -11%.
Turning to `O=C1c2ccccc2N[C@H](c2cc(Cl)cc(Cl)c2O)N1CCc1ccccn1`, the Potency in experiment [1] was > 11.4 µM; in experiment [6], > 46 µM; in experiment [7], > 9.22 µM; in [10], 3.16 µM (active); in experiment [13], 0.794 µM (active); in experiment [12] it was 3.98 µM (active). The activity change, negative = inhibition in [2] was -16.9%; in [3], 5.8% [at 2.29 µM]; in experiment [4], 5.29%. For the same molecule, in [5], the activity, negative = inhibition is -24.9%. Also, the Potency result in experiment [8] and in [9] was “inactive” in each case.
Turning to `O=C(C[C@@H]1C=Cc2ccccc2N1C(=O)c1ccccc1)c1ccccc1`, the Potency in [1] is > 11.4 µM; in [6], > 46 µM; in experiment [7], > 9.22 µM; in [10] it was 2.51 µM (active); in experiment [12] it was 0.501 µM (active). Also, the activity change, negative = inhibition in experiment [2] was -6.74%; in experiment [3], -23.2% [at 2.29 µM]; in experiment [4], -22.9%. The activity, negative = inhibition in [5] was -9.68%. In addition, the Potency result in experiment [8], in [9] and in experiment [14] was “inactive” in each case.
Take `CCCCC[C@@H](O)[C@@H]1C(=O)O[C@@H](C)[C@@H](O)\C=C/C=C\C=C/C=C\C=C(\C)[C@H](O)C[C@H](O)C[C@H](O)C[C@H](O)C[C@H](O)C[C@H](O)C[C@@H]1O`: the Potency is > 11.4 µM in experiment [1], > 46 µM in experiment [6], > 9.22 µM in experiment [7] and 3.98 µM (active) in experiment [12]. Further, the activity change, negative = inhibition in experiment [2] is -1.52%; in experiment [3], 3.3% [at 2.29 µM]; in experiment [4], -11.4%. For the same molecule, the activity, negative = inhibition in experiment [5] was 11%. Moreover, the Potency result in [8], in experiment [9], in experiment [10] and in [11] was “inactive” in each case.
`N=C(N)SCCN1CCCCC1`: the values for the Potency in [1], in experiment [6] and in [7] were > 11.4 µM, > 46 µM and > 9.22 µM, respectively. Also, the results for the activity change, negative = inhibition in experiment [2] and in [4] were 10.8% and 0.176%, respectively. The Potency entry in experiment [3], in experiment [8], in experiment [9], in [10], in [11] and in experiment [12] was “inactive” each time. Moreover, the activity, negative = inhibition in experiment [5] is -0.606%.
As for `N#C[C@H](c1ccccc1)N1CCCN([C@@H](C#N)c2ccccc2)C1c1ccccc1O` (stereo partly specified), the Potency in experiment [1] was > 11.4 µM; in experiment [3] it was 3.98 µM (active); in experiment [6], > 46 µM; in experiment [7] it was > 9.22 µM; in experiment [10], 3.16 µM (active); in experiment [12], 0.251 µM (active). Also, the activity change, negative = inhibition in experiment [2] is 8.03%; in experiment [4] it was -26.1%. Moreover, the activity, negative = inhibition in [5] was 6.35%. In addition, the Potency entry in experiment [8] and in [9] was “inactive” throughout.
